In the library only some 10% were active in any assay of this set; here they are far more common.
bCat KO growth: beta-catenin-lacking colon tumor cell growth suppression; 1.5% of 140,000 active; HCT116 beta-catenin knockout viability, CellTiter-Glo, 60 h; active compounds read low; viability, % at 10 µM;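 active means viability at or under a set limit, the compound median less 4 SD, cut at about 6% in these data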
p97 inhibitor: human p97 ATPase inhibition. AID 1481. P55072. recombinant p97 ATPase, Kinase-Glo ATP luminescence, 3 h. 0.42% of 220,000 active. inhibition, % at 8 µM; in the data active means inhibition above about 15%
Target sequence (P55072 whole entry, looked up): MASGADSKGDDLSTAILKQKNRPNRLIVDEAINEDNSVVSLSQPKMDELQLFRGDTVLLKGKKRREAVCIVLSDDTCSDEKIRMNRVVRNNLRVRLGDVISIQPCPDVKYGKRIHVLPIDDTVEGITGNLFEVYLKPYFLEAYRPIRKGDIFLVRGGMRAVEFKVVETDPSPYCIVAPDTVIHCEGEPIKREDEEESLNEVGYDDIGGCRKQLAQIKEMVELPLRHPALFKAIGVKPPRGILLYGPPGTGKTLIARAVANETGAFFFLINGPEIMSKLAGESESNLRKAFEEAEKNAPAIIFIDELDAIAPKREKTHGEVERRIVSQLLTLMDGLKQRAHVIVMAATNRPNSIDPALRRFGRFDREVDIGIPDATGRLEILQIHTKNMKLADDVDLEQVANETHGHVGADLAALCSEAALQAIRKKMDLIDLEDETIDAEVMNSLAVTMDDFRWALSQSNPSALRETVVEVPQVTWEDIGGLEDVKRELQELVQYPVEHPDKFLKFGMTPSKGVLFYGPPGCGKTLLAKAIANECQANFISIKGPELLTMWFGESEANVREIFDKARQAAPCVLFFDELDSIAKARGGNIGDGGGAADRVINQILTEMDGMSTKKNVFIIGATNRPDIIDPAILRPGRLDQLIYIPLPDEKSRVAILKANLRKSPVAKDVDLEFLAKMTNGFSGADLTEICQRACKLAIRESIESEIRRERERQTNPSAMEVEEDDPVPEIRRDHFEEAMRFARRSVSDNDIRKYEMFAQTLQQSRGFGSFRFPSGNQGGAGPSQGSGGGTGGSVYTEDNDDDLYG
ROMK primary: human ROMK K+ channel modulation, primary screen; P48048; Tet-inducible ROMK, thallium flux fluorescence; actives lie on both sides; B-score at 10 µM; 2% of 130,000 active; AID 1918;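 active means signal ratio slope over the read window, or its plate-corrected B-score, at least 3 SD from the plate mean, either direction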;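 further: B-score of the F/F0 ratio slope over 7 to 12 s after thallium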
PTEN del growth: growth suppressors of cells with PTEN tumor suppressor deletion; HCT116 PTEN-null viability, CellTiter-Glo, 60 h; active compounds read low; viability, % at 10 µM; 1.2% of 140,000 active;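 active means viability at or below a set limit, 4 SD under the median of all tested compounds, cut at about 3.7% in these data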;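 further: PTEN knockout HCT116 line with beta catenin targeted HCT116 as companion control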
Lmaj promast: Leishmania major promastigote growth inhibition | AID 1063 | inhibition, % at 10 µM | Leishmania major promastigotes, resazurin fluorescence viability | 9% of 200,000 active; in the data active means inhibition above about 50%;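 further: promastigotes grown with compound for 44 hours at 28 °C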
Insulin prom inh: TRM-6 insulin promoter activity inhibition; TRM-6 cells (human fetal islet line), insulin promoter-eGFP reporter, imaging; reporter expression induced with tamoxifen; inhibition, % at 2 µM; 0.9% of 130,000 active;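 active means inhibition above the mean plus 3 SD, with well images judged a real hit on visual review, cut at about 60% in these data, passing the limit was not always enough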
Numbers stand for hits; i = inactive; ? = inconclusive; nt = not tested or not shown.

SMILES	bCat KO growth	p97 inhibitor	ROMK primary	PTEN del growth	Lmaj promast	Insulin prom inh
CCn1nc(C)c(NC(=O)CSc2nnc(-c3ccco3)n2C)c1C	i	i	i	i	i	81
O=C(NCc1ccc2c(c1)OCO2)C1CCN(c2nccc(C(F)(F)F)n2)CC1	nt	i	nt	nt	nt	nt
COc1cc(/C=N/OCC(=O)Nc2cc(C)on2)ccc1OCc1ccccc1	i	i	i	i	64	i
c1ccc(C(c2nnnn2C2CCCC2)N2CCN(c3ccccc3)CC2)cc1 (stereo unspecified)	i	i	i	i	i	i
O=C(Cn1cnc2ccccc2c1=O)c1ccc(Cl)cc1	nt	i	i	nt	i	nt
O=C(O)c1ccc(N=NN2CCCC2)cc1	nt	i	i	nt	i	nt
Cc1nc2c(-c3ccccc3)c(C)nn2c(SCC(N)=O)c1Cc1ccccc1	nt	i	nt	nt	nt	nt
O=C(Nc1cccc(S(=O)(=O)N2CCOCC2)c1)c1ccc2c(=O)n3c(nc2c1)CCCCC3	nt	i	i	nt	i	i
Cc1csc(SCC(=O)Nc2cccc3nsnc23)n1	i	i	nt	i	i	i
Cc1cccc(C)c1NC(=O)CN(C)C(=O)/C=C/c1cccs1	i	i	i	i	52	i
O=C(c1ccc(S(=O)(=O)N2CCCCC2)cc1)N(c1ccccn1)C1CCCCC1	nt	i	nt	nt	nt	nt
O=C(Nc1nc(-c2ccccn2)cs1)c1cc2ccccc2o1	nt	i	i	nt	100	i
CCC(C)NC(=S)Nc1ccc(C(=O)OC)cc1 (stereo unspecified)	nt	i	i	nt	i	nt
c1ccc2c(c1)OCCOCCOCCOCCOc1ccccc1OCCOCCOCCO2	i	i	nt	i	99	i
CC(C)C(NC(=O)c1ccc(C(C)(C)C)cc1)C(=O)OCC(=O)NC(=O)Cc1ccccc1 (stereo unspecified)	i	i	i	i	50.2	i
COc1ccc(C(=O)c2c[nH]c(C(=O)N=CN(C)C)c2)cc1	nt	i	i	nt	i	nt
CC1(C)Cn2c(nnc2-c2cccc(O)c2)S1	i	i	nt	i	i	90.9
O=C(Nc1ccc(NC(=O)C23CC4CC(CC(C4)C2)C3)cn1)c1ccco1	i	i	i	i	i	nt
Cn1c(CNc2nc3ccccc3n2C)nc2ccccc21	i	i	nt	i	50	i
O=C(CN1CCCc2ccccc21)NC(=O)NCc1ccco1	i	i	nt	i	i	nt
COCCn1c(=O)[nH]c2cc(C(=O)NCCc3ccc(S(N)(=O)=O)cc3)ccc2c1=O	nt	i	i	nt	i	nt
CC(C)CCNC(=O)CCCn1c(=O)[nH]c2ccc(Br)cc2c1=O	i	i	nt	i	i	nt
O=C(/C=C/c1ccccc1)NC(=S)Nc1ccccc1C(=O)NC1CCCCC1	i	i	nt	i	100	i
N#CC1(C#N)CC(C=O)=C(N)C1(C#N)CC(=O)C12CC3CC(CC(C3)C1)C2 (stereo unspecified)	i	i	i	i	i	i
S=c1nc[nH]c2c1ncn2C1CCCO1 (stereo unspecified)	nt	i	nt	nt	nt	nt
SMILES	bCat KO growth	p97 inhibitor	ROMK primary	PTEN del growth	Lmaj promast	Insulin prom inh
CC1(C)C(N(O)C(=O)Nc2ccc(Cl)cc2)N(c2ccc(Cl)cc2)C(=O)N1CC(=O)NN (stereo unspecified)	i	i	i	i	100	i
Cc1cc(/C=C2/C(=N)N3C(=NC2=O)SN=C3S(C)(=O)=O)c(C)n1-c1ccc(F)cc1	nt	i	i	nt	i	?
O=S(=O)(c1ccc2ccccc2c1)N1CCN(C(=S)Nc2ccc(F)cc2)CC1	i	i	i	i	i	nt
O=C(Nc1ccccc1N1CCN(c2ccccc2)CC1)C12CC3CC(CC(C3)C1)C2	i	i	i	i	98	i
CC1(C)CC(c2nc(-c3ccc(Cl)cc3)cs2)CCS1 (stereo unspecified)	i	18	nt	i	i	nt
Cc1ccc(S(=O)(=O)c2c(COC(=O)c3ccccc3Cl)c(-c3ccccc3)nn2C)cc1	i	i	i	i	61	i
Nc1nc(NCCCN2CCOCC2)nc(Nc2cccc(F)c2)c1[N+](=O)[O-]	nt	i	nt	nt	nt	nt
COc1ccccc1NC(=O)COc1ccc(C(=O)NC2CCCc3ccccc32)cc1OC (stereo unspecified)	nt	i	i	nt	i	nt
CC(C)c1nc(SCc2c(F)cccc2Cl)c2c(=O)n(C)c(=O)n(C)c2n1	3.5	i	nt	3.7	i	nt
Cc1ccc(Nc2nc(-c3sc(NC(=O)c4cccc(Cl)c4)nc3C)cs2)cc1	i	i	nt	i	i	i
CC(NC(=O)c1ccc([N+](=O)[O-])cc1[N+](=O)[O-])c1ccc(-c2ccccc2)cc1 (stereo unspecified)	i	i	i	i	i	i
Fc1ccc(/C=N/Nc2ncnc3nc[nH]c23)cc1F	i	i	i	i	50.1	60.0
O=C(NC1=NCCS1)C1CC2CCC1C2 (stereo unspecified)	i	i	i	i	i	nt
CCCCNC(=O)CCCn1c(=S)[nH]c2cc3c(cc2c1=O)OCO3	i	17.3	nt	i	i	i
Cc1cc(Nc2ccc3c(c2)OCCO3)c2ccccc2n1	i	i	nt	i	95.2	i
CCCCC(=O)Nc1ccc(C(=O)NNC(=S)NC(=O)c2cccs2)cc1	i	i	nt	i	62.4	nt
COc1ccccc1-n1c(C)nc2cc(C(=O)NCCN3CCOCC3)ccc21	nt	i	i	nt	i	nt
Fc1ccc(OCCCCCCN2CCCC2)cc1	i	i	i	i	95	nt
COc1ccc([N+](=O)[O-])cc1N(CC(O)CN1CCCCC1)S(=O)(=O)c1ccccc1 (stereo unspecified)	nt	i	i	nt	82	nt
CCOc1ccc2nc(C)cc(Nc3ccc(N4CCOCC4)cc3)c2c1	i	i	i	i	63.6	i
COCCN(C(=O)CSc1nnc(C)n1-c1ccccc1)c1c(N)n(Cc2ccccc2)c(=O)[nH]c1=O	i	i	i	i	i	i
COc1ccc(N2CCc3c(C)nc4c(OC)cccc4c32)cc1	nt	i	i	nt	100	nt
O=c1[nH]c2cc3ccccc3cc2nc1C(F)(F)F	nt	i	i	nt	i	nt
Cc1csc(C2=C(O)CN(CCc3ccccc3)C2=N)n1	i	i	i	i	99	i
Cc1ccc(C(C#N)c2ccc(C(=O)c3ccc(F)cc3)cc2)cc1 (stereo unspecified)	i	i	i	i	54.4	i
SMILES	bCat KO growth	p97 inhibitor	ROMK primary	PTEN del growth	Lmaj promast	Insulin prom inh
COc1cc(OC)c(CN2CCN(c3ccc(F)cc3)CC2)cc1Br	i	i	nt	i	i	i
Cc1cccc(C)c1Nc1nnc(SCC(=O)Nc2cc(S(=O)(=O)N3CCCCC3)ccc2Cl)s1	i	i	i	i	50	i
CN(/N=C/c1ccc(Br)o1)C1=NS(=O)(=O)c2ccccc21	nt	i	i	nt	i	i
COc1ccc(Nc2nc(Nc3ccc(OC)cc3OC)nc(N3CCN(C)CC3)n2)c(OC)c1	i	i	i	i	77	i
NC(=O)Cn1c(=O)n(CCC(=O)NCCSCc2ccccc2)c(=O)c2ccccc21	nt	i	i	nt	i	i
C/C(CC(=O)NC1CCCC1)=N\NC(=O)c1ccc([N+](=O)[O-])c(Cl)c1	i	i	i	i	i	i
O=C(NCC(c1cccnc1)N1CCN(c2ccc(F)cc2)CC1)c1ccc(F)cc1 (stereo unspecified)	i	i	nt	i	88.5	i
COc1ccc(CN2CCN(c3ccccn3)CC2)c(OC)c1	i	i	nt	i	i	i
CC(=O)N1CCN(CC(O)COc2ccc(OCc3ccccc3)cc2)CC1 (stereo unspecified)	i	i	nt	i	i	i

Screening data from PubChem BioAssay.
